# SMN2 splice enh – SMN2 splice variant enhancement; Potency, µM (doses to about 46.1 µM), for inactives: at the highest dose activity change, positive = activation, most hits filed as activators; HEK293 SMN2-luciferase splicing reporter, luminescence, 30-36 h; 2.8% of 210,000 active; further: % of control where 0% means no effect; nearly all actives have a fitted effect of over 55% in size
#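 HEK293 cells carry an SMN2 […]–luciferase reporter in which exon 7 inclusion puts luciferase in frame. Cells were plated 10-12 h before compound addition, then incubated 30-36 h at 37C. ONE-Glo luminescence was read; sodium butyrate at 4.5 mM final served as control.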
# FLuc modulator – inhibits or activates purified firefly luciferase, miR-21 counter-screen; P08659; purified FLuc, Km substrates, luminescence inhibition; Potency, µM (titrated, usually from 57.5 µM), for the others: at the highest dose activity change, negative = inhibition, most hits filed as inhibitors; 6.9% of 360,000 active; AID 588342;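 further: plate controls were vehicle for no effect and reference inhibitor for full effect; nearly all actives have a fitted effect of over 55% in size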
# Target sequence (P08659 whole entry, looked up): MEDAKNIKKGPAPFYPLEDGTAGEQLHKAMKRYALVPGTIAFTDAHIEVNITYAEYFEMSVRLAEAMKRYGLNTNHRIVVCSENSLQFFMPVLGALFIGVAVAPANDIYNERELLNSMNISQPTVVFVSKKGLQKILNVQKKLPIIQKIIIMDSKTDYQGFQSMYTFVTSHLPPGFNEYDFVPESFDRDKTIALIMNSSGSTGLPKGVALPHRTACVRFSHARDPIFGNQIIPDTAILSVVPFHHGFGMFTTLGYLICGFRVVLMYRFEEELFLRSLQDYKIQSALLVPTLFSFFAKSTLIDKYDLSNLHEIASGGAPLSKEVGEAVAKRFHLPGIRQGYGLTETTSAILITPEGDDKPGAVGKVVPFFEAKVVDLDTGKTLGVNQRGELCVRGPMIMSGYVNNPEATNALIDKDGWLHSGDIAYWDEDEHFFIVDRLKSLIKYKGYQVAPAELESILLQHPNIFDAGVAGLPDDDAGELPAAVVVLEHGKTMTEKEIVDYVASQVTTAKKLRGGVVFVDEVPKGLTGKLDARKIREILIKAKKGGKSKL
#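 Biochemical qHTS of compounds, final roughly 60 µM downward over six points, against 10 nM purified firefly luciferase using Km concentrations of substrates (10 uM D-luciferin, 10 uM ATP) in Tris acetate pH 7.5 buffer; luminescence output.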
# Rab9 prom act – activators of Rab9 promoter. 2.8% of 320,000 active. Huh7 Rab9 promoter-luciferase reporter, luminescence, 24 h. AID 485297. Potency, µM (titrated, usually from 9.22 µM), for the others: at the highest dose activation, negative = inhibition, most hits filed as activators; further: % of control where 0% means no effect; nearly all actives have a fitted effect of over 60% in size
#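 Quantitative HTS format; Huh7 Rab9-luciferase reporter cells (1500/well) receive compound 2 h post-plating, incubate 24 h at 37 °C, then get luciferase reagent for 10 min before luminescence reading.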
# KinaseGlo FLuc – Kinase-Glo luciferase inhibition (counter-screen); Q27757; AID 1379; Potency, µM (top dose mostly 38.3 µM), without a hit: at the highest dose activity change, negative = inhibition, most hits filed as inhibitors; 0.28% of 200,000 active; Kinase-Glo luciferase, ATP luminescence, 8 min; further: on the % scale 0 is the no-effect control and ±100 the full control effect; nearly all actives have a fitted effect of over 60% in size
#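 Luminescence was the read-out, taken after 8-minute incubation at ambient temperature. Luciferase turned over luciferin with 10 uM ATP in imidazole pH 7.2 buffer containing KCl, MgCl2, Tween 20 and BSA.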
# NPC1 prom act – activates the NPC1 promoter. Huh7 NPC1 promoter luciferase reporter, 24 h. Potency, µM (top dose mostly 9.22 µM), for the others: at the top dose activation, actives largely listed as activators. 2.4% of 320,000 active. AID 485313; further: % of control where 0% means no effect; nearly all actives have a fitted effect of over 60% in size
#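 Readout is luciferase luminescence, reflecting NPC1 promoter activation in stably transfected Huh7 cells after 24 h compound exposure at 37 °C in reduced-serum medium with 10% FBS.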
# ELG1 genotoxic – induces genotoxicity in HEK293T cells with luciferase-tagged ELG1 | HEK293T ELG1-luciferase reporter, luminescence, 16 h | Potency, µM (top dose mostly 46 µM), inactives show top-dose activity change, positive = activation, most hits filed as activators | 1.3% of 330,000 active; further: % of control where 0% means no effect; nearly all actives have a fitted effect of over 60% in size
#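 ELG1-luciferase HEK293T cells, 2,000/well; compound pinned in; 16 hr, 37 °C, 5% CO2; ONE-Glo, 30 min RT; luminescence on CCD imager.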
# * hit, by the source's call; ? = inconclusive; . = no result given; [ ] = remark or other dose. This is a sample that favours compounds with a hit; in the whole collection about 7.3% have one here. The call rests on the fitted dose curve; in most records, active means well fitted curve in the direction sought with a large enough effect; inconclusive means small, poorly fitted or top-dose-only effect, or another doubt; inactive means no such curve, though single readings can be large; an effect the other way counts as inactive or inconclusive. Potency means the concentration at half of the fitted maximal effect.
SMILES,SMN2 splice enh,FLuc modulator,Rab9 prom act,KinaseGlo FLuc,NPC1 prom act,ELG1 genotoxic
Cc1ccc(/C=C(\C#N)c2nc3ccccc3[nH]2)s1,?,4.8µM*,0.35µM*,-6%,0.79µM*,?
Cc1ccc(SCC(=O)O/N=C(\N)c2cccnc2)cc1,.,-17%,0%,.,-4%,?
Fc1ccc(Cc2cn3cc(-c4ccccc4)nc3s2)cc1,2µM*,0.11µM*,.,.,.,.
O=C(/C=C/c1ccc(Cl)cc1Cl)NC(=S)Nc1ccccn1,4%,?,0.89µM*,-3%,1.1µM*,?
N/C(=N\OC(=O)C1CCCCC1)c1cccnc1,-8%,19µM*,6%,-4%,7%,3%
COc1ccccc1-c1ccc(SCC(=O)Nc2cc(C)on2)nn1,-37%,-4%,3%,14%,-3%,-1%
COc1ccc2c(c1)O[C@@H](c1ccc3c(c1)OCO3)[C@H](OC(=O)NC1CCCC1)C2=O,-8%,.,.,0%,.,.
CCN1C(=O)c2ccc(-c3nc4ccccc4c(=O)o3)cc2C1=O,.,-11%,5%,.,-2%,2%
Cn1nnnc1SCC(=O)Nc1ccc2c(c1)OCCO2,11µM*,13µM*,1.6µM*,2%,2.8µM*,?
COc1cccc(OCCCCn2c(-c3ccc(Cl)cc3)nc3ccccc3c2=O)c1,-1%,-6%,.,.,.,.
COc1cccc(C(=O)NC23CC4CC(CC(C4)C2)C3)c1,.,17µM*,4%,.,3%,10%
CCOC(=O)c1ccc(NC(=S)NCCC2=CCCCC2)cc1,-85%,7%,4%,1%,-1%,-3%
C=CCN(C(=O)CSC1=NC(=O)CN1C(C)=O)c1nc(C)c(-c2ccccc2)s1,?,6.7µM*,-36%,2%,6%,10%
Cc1ccc2[nH]c3c(c2c1)CCc1cn[nH]c1-3,7%,11µM*,?,-4%,?,0%
Cc1ccc(SCC(=O)Nc2ccc(N3CCN(C)CC3)c(F)c2)c(C)c1,-15%,12µM*,4%,0%,12%,3%
COc1cc(/C=C/c2ccc(O)cc2)cc(OC)c1,.,13µM*,3.2µM*,.,?,.
Cc1ccc(C)c(COC(=O)c2cccc(S(=O)(=O)N3CCCC3)c2)c1,.,5%,0%,.,-1%,-4%
CCc1nn2cc(-c3ccccc3)nc2s1,1.4µM*,0.48µM*,0.13µM*,10µM*,0.11µM*,.
Cc1ccc(N2C(=O)CCC2(C#N)c2ccccc2)cc1 (stereo not drawn),.,0%,-2%,.,-2%,3%
Cc1ccc(N/N=C/c2ccncc2)cc1,.,12µM*,3.2µM*,.,?,?
Cc1cc(C)n(CC(C)NC(=O)CCc2nnc(CCc3ccccc3)o2)n1 (stereo not drawn),.,-2%,16%,3%,0%,4%
COc1ccc(-n2ncc3c(N4CCCCC4)ncnc32)cc1,-111%,0.17µM*,?,?,-17%,0.065µM*
O=C(c1ccc2c(=O)n(-c3ccccc3)c(=S)[nH]c2c1)N1CCN(c2ccccc2)CC1,.,.,-1%,.,-3%,-6%
Cc1cc(C)nc(NC(=O)c2cccs2)n1,.,0%,-8%,.,-4%,5%
CN(C)c1ccccc1C(=O)c1ccccc1N(C)C,5µM*,19µM*,-11%,-4%,-12%,21µM*
SMILES,SMN2 splice enh,FLuc modulator,Rab9 prom act,KinaseGlo FLuc,NPC1 prom act,ELG1 genotoxic
Cc1ccc(S(=O)(=O)NCC(=O)OCC(=O)Nc2cccc(S(=O)(=O)N3CCOCC3)c2)cc1,.,.,.,.,.,2%
O=C(c1cc(-c2ccco2)on1)N1CCCc2ccccc21,2%,?,12%,0%,14%,8%
O=C(Nc1nnc(-c2ccco2)o1)c1ccc2ccccc2c1,-1%,?,-4%,-4%,2%,?
C=CCn1c(SCC(=O)N2CCCCCC2)nc2ccccc2c1=O,.,2%,0%,.,2%,-21%
O=Cc1ccc(OCc2ccc3c(c2)OCO3)cc1,.,4.8µM*,2%,.,17%,18µM*
CCOC(=O)Nc1sc2c(c1C#N)CCC(C)C2 (stereo not drawn),20%,11µM*,3.2µM*,-2%,2.8µM*,?
O=C(Cc1ccc(Br)cc1)N1CCCCCC1,10µM*,?,19%,0%,?,21µM*
CCN(CC)S(=O)(=O)N1CCC(C(=O)NCc2ccc(C)cc2)CC1,3%,-2%,6%,-2%,0%,-1%
Cn1ccnc1SCC(=O)Nc1ccc2nc(SCC(=O)NC3CC3)sc2c1,18%,19µM*,?,-8%,?,13µM*
COc1ccc(NC(=O)COc2nc(N(C)C)nc(N(C)C)n2)cc1,-17%,1%[2.3 µM],-2%,-2%,-1%,1%
Cn1cccc1C(=O)N/N=C/c1c(Cl)cccc1Cl,.,11µM*,2.8µM*,.,2.5µM*,16µM*
COc1cccc(NC(=O)CN(C)C(=O)c2csc3c2CCCC3)c1,.,10%,10%,.,1%,-3%
Cc1ccc2nc(-c3cccc(NC(=O)CSc4ccc(Cl)cc4)c3)oc2c1,?,1.7µM*,.,.,.,.
COc1ccc(/C=C/c2cc[n+](C(=O)Cc3ccccc3)cc2)cc1,-36%,-2%,-1%,-2%,-8%,-4%
O=C(/C=C/c1c(F)cccc1Cl)N1CCc2ccccc2C1,.,17µM*,18%,.,21%,8%
O=C(COc1cccc2ccccc12)Nc1nc2ccccc2[nH]1,11%,?,-7%,-3%,-4%,1%
COc1c(Cl)cc(C(=O)Nc2ccccc2C(=O)O)cc1Cl,-3%,17µM*,18%,2%,3%,2%
c1cncc(-c2csc(NCc3ccco3)n2)c1,21%,?,25%,-9%,22%,15%
COc1ccc(NC(=O)CN(C)C(=O)c2ccc(-c3ccccc3Cl)o2)cc1,.,24µM*,0%,.,-1%,12%
CCOC(=O)c1c(C)[nH]c(C(=O)OCc2ccccc2F)c1C,.,2.7µM*,1.6µM*,.,1.6µM*,1.6µM*
COc1cccc(CNC(=O)C(Cc2ccccc2)n2cccc2)c1 (stereo not drawn),.,-1%,7%,.,9%,-2%
O=C(Nc1cccc([N+](=O)[O-])c1)Nc1ccc2c(c1)OCCO2,11µM*,2.7µM*,1.8µM*,-1%,?,?

# Screens as filed in PubChem.
